# Several values for one entry are separate records, joined by “and”; a condition that tells them apart may be missing. Equal values may be shown once. Inconclusive results are not listed. Entries that show only a call come without a potency. More than one record can exist for a structure, and the calls need not agree. Activity calls are given as the source filed them. Calls follow the shape of the dose curve; as a rule, active = well fitted curve in the direction sought with a large enough effect in the repeat runs; inconclusive = weak or mixed curves; inactive = no such curve, though single readings can be large; an effect the other way counts as inactive or inconclusive.
# Assay: A CellTox Green Cytotoxicity Assay to monitor cytotoxicity in HepG2 cells - 40 hour (AID 1224879); also: nearly all actives have a fitted effect of over 40% in size
# Details: CellTox Green fluorescence; series mostly up to 76.8 µM; cytotoxicity increase: at the top concentration
# Method in brief: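 HepG2 cells, 600/well, preincubated 5 h with CellTox Green dye, then exposed to Tox21 compounds in DMSO at 37 C for up to 40 h. Dead-cell DNA fluorescence read at the indicated time point.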
# Potency is read from the fitted curve at half-maximal effect.
Structure (SMILES),Potency,cytotoxicity increase
CCOc1ccccc1C(N)=O,inactive,–
C/C=C/c1ccc(OCC)c(O)c1,inactive,–
Nc1nc(=S)c2[nH]cnc2[nH]1,inactive,–
O=c1n(CC2CO2)c(=O)n(CC2CO2)c(=O)n1CC1CO1 (stereo unspecified),–,26.1% (inactive)
CCC[C@H](N[C@@H](C)C(=O)N1[C@H](C(=O)O)C[C@@H]2CCCC[C@@H]21)C(=O)OCC,inactive,–
O=C1Nc2ccccc2C1(c1ccc(O)cc1)c1ccc(O)cc1,inactive,–
CC[C@]1(O)C[C@@H]2CN(CCc3c([nH]c4ccccc34)[C@@](C(=O)OC)(c3cc4c(cc3OC)N(C)[C@H]3[C@@](O)(C(=O)OC)[C@H](OC(C)=O)[C@]5(CC)C=CCN6CC[C@]43[C@@H]65)C2)C1,–,20.9% [at 35.3 µM] (inactive)
CCCCCCC(O)CCCCCCCCCCC(=O)O (stereo unspecified),–,1.32% (inactive)
NCCO,–,-0.0472% (inactive)
CC(=O)OCCOCCOCCOC(C)=O,inactive,–
O=C(O)c1cccc(C(=O)O)c1,inactive,–
C=C(C)C1CC=C(C)C(OC(C)=O)C1 (stereo unspecified),inactive,–
O=C(Oc1ccccc1)c1ccccc1O,–,21.7% (inactive)
CCC(=O)/C=C/C1C(C)=CCCC1(C)C (stereo unspecified),–,6.08% (inactive)
CC(C)(C)NC(=O)[C@@H]1CN(Cc2cccnc2)CCN1C[C@@H](O)C[C@@H](Cc1ccccc1)C(=O)N[C@H]1c2ccccc2C[C@H]1O,inactive,–
CC(C)(C)NCC(O)c1cc(O)cc(O)c1 (stereo unspecified),–,-19.8% [at 35.3 µM] (inactive)
Cc1ccnc2c1NC(=O)c1cccnc1N2C1CC1,inactive,–
Cc1cccc(O)c1C,–,-2.53% (inactive)
CC(=O)Nc1ccc(C(=O)CCl)cc1,inactive and 19.5 µM (active),–
O,inactive,–
C=C(C)C(=O)O,inactive,–
O=C(Cl)c1cccc(C(=O)Cl)c1,inactive,–
C#CC(C)(CC)OC(=O)c1ccccc1C(=O)O (stereo unspecified),–,-7.32% [at 35.3 µM] (inactive)
CCCCOCCOC(=O)c1ccccc1C(=O)OCCOCCCC,inactive,–
O=C(O)CP(=O)(O)O,–,-0.354% [at 35.3 µM] (inactive)
c1ccc2cc3c(ccc4ccccc43)cc2c1,21.9 µM (active) and inactive,–
O=C(O)c1cn(-c2ccc(F)cc2)c2cc(N3CCNCC3)c(F)cc2c1=O,inactive,–
CC(=O)O[C@]1(C(C)=O)CC[C@H]2[C@@H]3C[C@H](C)C4=CC(=O)CC[C@]4(C)[C@H]3CC[C@@]21C,–,12.5% [at 35.3 µM] (inactive)
CCCN[C@H]1CCc2nc(N)sc2C1,inactive,–

# Assay: qHTS RealTime-Glo MT Cell Viability Assay in HEK293 cells - 0 hour (AID 1224880); also: nearly all actives have a fitted effect of over 45% in size; as to activity change, negative = cytotoxicity: top concentration of the series differs between compounds
# Details: RealTime-Glo luminescence; series mostly up to 76.8 µM; activity change, negative = cytotoxicity: at the top concentration
# Method in brief: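 600 cells/well were plated with the nonlytic NanoLuc/prosubstrate reagent, pre-incubated 5 h, then given 23 nL of compound in DMSO. Incubation at 37 C for 40 h, with luminescence from viable-cell-reduced substrate read repeatedly from 0 h.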
Structure (SMILES),Potency,"activity change, negative = cytotoxicity"
CCOc1ccccc1C(N)=O,inactive,–
C/C=C/c1ccc(OCC)c(O)c1,inactive,–
Nc1nc(=S)c2[nH]cnc2[nH]1,inactive,–
O=c1n(CC2CO2)c(=O)n(CC2CO2)c(=O)n1CC1CO1 (stereo unspecified),inactive,–
CCc1ccc(C(c2ccc(CC)cc2)C(Cl)Cl)cc1,inactive,–
CCC[C@H](N[C@@H](C)C(=O)N1[C@H](C(=O)O)C[C@@H]2CCCC[C@@H]21)C(=O)OCC,inactive,–
O=C1Nc2ccccc2C1(c1ccc(O)cc1)c1ccc(O)cc1,–,-24.2% [at 35.3 µM] (inactive)
CC[C@]1(O)C[C@@H]2CN(CCc3c([nH]c4ccccc34)[C@@](C(=O)OC)(c3cc4c(cc3OC)N(C)[C@H]3[C@@](O)(C(=O)OC)[C@H](OC(C)=O)[C@]5(CC)C=CCN6CC[C@]43[C@@H]65)C2)C1,inactive,–
CCCCCCC(O)CCCCCCCCCCC(=O)O (stereo unspecified),inactive,–
CCN(CC)c1ccc2c(C)cc(=O)oc2c1,inactive,–
NCCO,–,-2.6% (inactive)
CC(=O)OCCOCCOCCOC(C)=O,inactive,–
O=C(O)c1cccc(C(=O)O)c1,inactive,–
C=C(C)C1CC=C(C)C(OC(C)=O)C1 (stereo unspecified),inactive,–
O=C(Oc1ccccc1)c1ccccc1O,inactive,–
CCC(=O)/C=C/C1C(C)=CCCC1(C)C (stereo unspecified),inactive,–
CC(C)(C)NC(=O)[C@@H]1CN(Cc2cccnc2)CCN1C[C@@H](O)C[C@@H](Cc1ccccc1)C(=O)N[C@H]1c2ccccc2C[C@H]1O,inactive,–
COC(=O)/C=C/c1ccccc1,–,15.3% (inactive)
CC(C)(C)NCC(O)c1cc(O)cc(O)c1 (stereo unspecified),–,-0.164% [at 35.3 µM] (inactive)

Structure (SMILES),Potency,"activity change, negative = cytotoxicity"
Cc1ccnc2c1NC(=O)c1cccnc1N2C1CC1,inactive,–
CC(=O)OCC1=C(C(=O)O)N2C(=O)[C@@H](NC(=O)Cc3cccs3)[C@H]2SC1,–,8.96% [at 35.3 µM] (inactive)
COC(=O)c1cccc(C(=O)OC)c1,inactive,–
Cc1cccc(O)c1C,–,0.194% (inactive)
CC(=O)Nc1ccc(C(=O)CCl)cc1,inactive,–
OCCN1CCNCC1,inactive,–
[Cl][In]([Cl])[Cl],inactive,–
O,inactive,–
C=C(C)C(=O)O,inactive,–
O=C(Cl)c1cccc(C(=O)Cl)c1,inactive,–
CC(=O)C1=C(C)[C@@H]2C[C@@]3(C1)[C@H](C)CC[C@H]3C2(C)C,inactive,–
C#CC(C)(CC)OC(=O)c1ccccc1C(=O)O (stereo unspecified),–,0.404% [at 35.3 µM] (inactive)
CCCCOCCOC(=O)c1ccccc1C(=O)OCCOCCCC,inactive,–
O=C(O)CP(=O)(O)O,–,-6.93% [at 35.3 µM] (inactive)
c1ccc2cc3c(ccc4ccccc43)cc2c1,–,8.37% (inactive)
O=C(O)c1cn(-c2ccc(F)cc2)c2cc(N3CCNCC3)c(F)cc2c1=O,inactive,–
CC(=O)O[C@]1(C(C)=O)CC[C@H]2[C@@H]3C[C@H](C)C4=CC(=O)CC[C@]4(C)[C@H]3CC[C@@]21C,691 nM (active) and 756 nM (active),–
CCCN[C@H]1CCc2nc(N)sc2C1,inactive,–
